Bioassay records (PubChem)
D2 PAM-1 = Beta-Arrestin HTS for Positive Allosteric Modulators of the Human D2 Dopamine Receptor: Potentiators | DiscoveRx D2 beta-arrestin cells, luminescence, 90 min; 100% = 57 uM dopamine signal | potentiation, % (no concentration beside the values) | 360,000 tested, 0.23% active; in the data active = potentiation above about 50%
Target sequence (P14416 whole entry, looked up): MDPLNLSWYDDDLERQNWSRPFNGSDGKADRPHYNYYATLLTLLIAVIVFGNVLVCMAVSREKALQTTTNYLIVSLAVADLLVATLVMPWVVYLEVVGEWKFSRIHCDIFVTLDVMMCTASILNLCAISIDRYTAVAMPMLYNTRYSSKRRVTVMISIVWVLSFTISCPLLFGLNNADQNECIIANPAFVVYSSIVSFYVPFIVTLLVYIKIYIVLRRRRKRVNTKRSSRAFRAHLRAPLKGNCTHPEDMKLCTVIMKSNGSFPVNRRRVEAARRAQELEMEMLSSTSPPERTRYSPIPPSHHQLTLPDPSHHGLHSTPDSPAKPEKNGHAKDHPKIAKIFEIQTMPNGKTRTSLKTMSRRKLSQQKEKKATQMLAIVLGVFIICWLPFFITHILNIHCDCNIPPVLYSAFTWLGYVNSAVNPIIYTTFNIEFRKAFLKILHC
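D2 cells co-treated with compound plus 50 nM dopamine (EC20) for 90 min at 37 deg C to detect potentiation. Beta-arrestin recruitment was read as enzyme-fragment luminescence after 1 h at ambient temperature. Full response was set by 57 uM dopamine.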
D2 antag = HTS Assay for Allosteric Antagonists of the Human D2 Dopamine Receptor: Primary Screen for Antagonists; D(2) dopamine receptor (Homo sapiens), P14416; HEK293 TREx D2 cells, calcium flux, dopamine EC80; inhibition, % at 10 µM; 340,000 tested, 2% active; AID 485344, 2010; in the data active = inhibition above about 30%; inactive = below that, where a call was filed
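Antagonism is scored as inhibition of an EC80 dopamine-evoked calcium signal in a force-coupled, tetracycline-inducible HEK293 T-REx D2 line, with compound present 180 s before agonist.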
D2 PAM-2 = HTS Assay for Positive Allosteric Modulators of the Human D2 Dopamine Receptor: Primary Screen for Potentiators; D(2) dopamine receptor (Homo sapiens), P14416; HEK293 T-REx D2, calcium flux, EC20 dopamine potentiation; potentiation, % at 10 µM; 340,000 tested, 0.34% active; AID 485347, 2010;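 active = potentiation over 3 SD above the plate norm, cut at about 30% in these data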
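Tetracycline-induced Hek293 Trex D2 cells, force-coupled to calcium, loaded with no-wash calcium dye. Compound added with 180 s kinetic read for agonism, then EC20 dopamine and a further 180 s read for potentiation.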
D2 ag-1 = HTS Assay for Allosteric Agonists of the Human D2 Dopamine Receptor: Primary Screen for Agonists; D(2) dopamine receptor (Homo sapiens), P14416; HEK293 T-REx D2 cells, calcium flux agonist mode; activation, % at 2 µM; 340,000 tested, 0.53% active; AID 485358, 2010;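 active = activation over 3 SD above normal in the single-dose calcium agonist read, cut at about 30% in these data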
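Calcium-flux readout, 1 cycle/sec over 180 s following compound pin transfer, in inducible HEK293 Trex D2 cells (force-coupled); dopamine controls included. Positive calcium responses during this window marked compounds as potential agonists.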
D2 ag-2 = Beta-Arrestin HTS for Positive Allosteric Modulators of the Human D2 Dopamine Receptor: Agonists; D(2) dopamine receptor (Homo sapiens), P14416; DiscoveRx PathHunter D2 beta-arrestin, luminescence, 90 min; 100% = 57 uM dopamine signal; activation, % (no concentration beside the values); 360,000 tested, 0.084% active; AID 624465, 2012; in the data active = activation above about 40%
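Agonist mode: compounds alone added to overnight-plated D2 PathHunter cells for 90 min at 37 C, with 57 uM final dopamine (EC100) defining full response. Beta-arrestin recruitment detected by chemiluminescent reagent, read after 1 h at ambient temperature.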
A number is an active result; n = inactive; u = inconclusive; x = no result given. A selection: hits, their analogues and other compounds. The true share with any hit is near 2.4%.

SMILES	D2 PAM-1	D2 antag	D2 PAM-2	D2 ag-1	D2 ag-2
O=C(Nc1cccc(F)c1)c1ccc2c(c1)OCO2	n	31	x	n	n
COc1cc(OC)c(-c2c3cc(O)c(=O)cc-3oc3cc(O)c(O)cc23)cc1OC	n	n	n	148	n
CCc1cccc(CC)c1-n1c(-c2cccnc2)n[nH]c1=S	n	66	n	n	n
COc1ccc(C2=NN(C(=O)CSc3ncccn3)C(c3ccc(C)cc3)C2)cc1 (configuration not stated)	n	n	n	n	n
COc1ccc(C2N(C(=O)C(F)(F)F)C(C)CN2S(=O)(=O)c2ccc(C)cc2)cc1 (configuration not stated)	n	35	n	n	n
CCc1ccc(S(=O)(=O)c2nnn3c2nc(N2CCOCC2)c2ccccc23)cc1	n	n	32.1	n	n
Cc1occc1-c1nnc(-c2cc([N+](=O)[O-])cc([N+](=O)[O-])c2)o1	66.2	n	n	n	u
COc1ccc(-c2cc(C(=O)NC3CCCC3)c3ccccc3n2)cc1OC	n	x	x	x	n
CCC1CN(C(=O)N2CCC(C(=O)NCc3ccc(N(C)C)cc3)CC2)c2ccccc2O1 (configuration not stated)	x	x	n	n	x
COc1ccc(C(=O)NCC(c2ccco2)N(C)C)cc1S(=O)(=O)NCc1ccc(Cl)cc1 (configuration not stated)	n	78	n	n	n
O=C(c1ccco1)N1CCN(Cc2nnc(-c3ccccc3F)o2)CC1	n	n	35	n	n
O=C(CCCc1ccccc1)Nc1ccnn1C1CCN(Cc2ccc(Cl)cc2)CC1	n	35	n	n	n
CC(C)N(Cc1ccccc1)C(=O)/C=C/c1ccccc1[N+](=O)[O-]	n	n	n	n	n
Cc1cc(=O)oc2cc(OCCSCCN3CCCC3)ccc12	n	n	n	n	n
CCOC(=O)c1c(O)cc(C)cc1Nc1ccccc1	n	32	n	n	n
CC1CC(C)(C)NC(=S)N1CCCC(=O)NCc1ccccc1 (configuration not stated)	n	37	n	n	n
CCc1cccc(NC(=O)c2cc3c(=O)[nH]c4ccccc4c3n2C)c1	x	x	n	n	x
C=CCN(c1ccccc1)S(=O)(=O)c1cccc(C(=O)NC2CCN(Cc3ccccc3)CC2)c1	n	66.4	n	n	n
COc1ccc(C(=O)NC2CC3CCCC(C2)N3Cc2ccccc2)c(OC)c1 (configuration not stated)	n	86.4	n	n	n
COc1cc(C(=O)Nc2cc(S(C)(=O)=O)ccc2Cl)ccc1OCC(=O)N1CCOCC1	n	36	n	n	n
Oc1ccc(/C=N/N2CCOCC2)c(O)c1O	54	x	n	x	u
Cc1ccc(S(=O)(=O)Nc2c(O)ccc3ccccc23)cc1	n	x	x	x	56
CN1CCN(Cc2cccc(Oc3ccccc3)c2)CC1	n	n	n	n	n
O=C(CC1N=C2c3ccccc3N=C(SCc3cccc(Cl)c3)N2C1=O)NCCc1ccccc1 (configuration not stated)	x	x	n	n	x
Cc1ccc(NC(=O)CS(=O)(=O)c2cn(C)c3ccccc23)c(C)c1	n	n	n	n	n
SMILES	D2 PAM-1	D2 antag	D2 PAM-2	D2 ag-1	D2 ag-2
Cc1nn(-c2ccc(Cl)cc2)c(N)c1C(O)(CSc1nccn1C)C(F)(F)F (configuration not stated)	n	n	n	n	n
O=C(COc1ccc(Cl)cc1Cl)NC(=O)NC1CCCC1	n	n	n	n	n
Cc1cccc(N2C(S)=C(C#N)C(=O)NC2c2ccco2)c1 (configuration not stated)	n	n	n	n	n
COc1ccc(CCN(C)CCCC(C#N)(c2cc(OC)c(OC)c(OC)c2)C(C)C)cc1OC (configuration not stated)	n	45.3	n	n	n
Cc1cccc(C)c1NC(=O)CN1C(=O)C2CC=CCC2C1=O (configuration not stated)	n	56.9	n	n	n
Cc1cn2c(=O)cc(COc3ccc(NC(=O)c4ccc(C(C)(C)C)cc4)cc3)nc2s1	x	x	n	n	x
Cc1nc2sc(C(c3ccco3)N3CCN(C(c4ccccc4)c4ccccc4)CC3)c(O)n2n1 (configuration not stated)	n	n	32.5	n	n
Cc1ccc(-c2c3c(=O)n(C)c(=O)n(C)c3c3c(C(F)(F)F)nc4ccccc4n23)cc1	x	x	n	n	x
CC(=O)N1CCC(C(=O)NCCOc2cccc(C)c2)CC1	n	34.6	n	n	n
O=C(Nc1ccc(OCc2cc(=O)n3c4c(sc3n2)CCCC4)cc1)c1ccc(F)cc1	x	x	n	n	x
COc1ccc(S(=O)(=O)N(C)CC(=O)NCc2ccco2)cc1OC	n	33.7	n	n	n
CC1CN(S(=O)(=O)c2ccc(F)cc2)CN1C(=O)N1CCOCC1 (configuration not stated)	n	n	n	n	n
CCOC(=O)C1CCN(CCCSc2ccc(Cl)cc2)CC1	n	46	n	n	n
CN(C)NC(=S)Nc1cccc(Cl)c1	n	45	n	n	n
Cc1ccc(C)c(OCCCNC2CCCC2)c1C	n	n	n	n	n
COc1ccc(S(=O)(=O)N(C)C)cc1NC(=O)c1ccc2c(c1)NC(=O)C(C)S2 (configuration not stated)	n	77	n	n	n
OCCN1CCN(Cc2ccc3ccccc3c2)CC1	n	n	n	n	n
COc1ccc(CCN2C(=O)CN=C2Nc2ccc(F)cc2)cc1OC	n	n	n	n	n
Fc1ccc(N2CCN(c3nc4ccccc4c4nc(-c5cccnc5)nn34)CC2)cc1	x	x	n	n	x
CC(=O)c1ccc2c(c1)C1C=CCC1C(c1ccc(S(=O)(=O)N3CCOCC3)cc1)N2 (configuration not stated)	61	n	n	n	n
Cc1c(Cl)cccc1NC(=O)Cn1cnc2nc3c(cc2c1=O)CCCC3	x	x	n	n	x
COc1cccc2sc3cc(C#CC4(O)CCCCC4)ccc3c(=O)c12	n	x	x	x	u
CN(C)c1ccc(O)c2c1CC1CC3[C@@H](N(C)C)C(=O)C(C(N)=O)C(=O)[C@]3(O)C(=O)C1C2=O (some centres not stated)	60.9	x	x	x	u
O=C(CC(=O)NCc1ccc(Cl)cc1)NCc1ccc(Cl)cc1	n	n	n	n	n
CCOC(=O)C1CCN(S(=O)(=O)c2cc(-c3onc(C)c3C)ccc2C)CC1	x	x	x	n	x
